For 23 compounds, Potency and outcome results are on record in PubChem BioAssay (Tox21).

Each structure is given as a SMILES string. Inconclusive results are not listed. The source holds several records for some structures; these can differ, active in one and inactive in another. Active and inactive are the calls of the source. Unless noted, calls come from the whole dose curve.

Test [1] in a line: qHTS assay to identify small molecule antagonists of the vitamin D receptor (VDR) signaling pathway - cell viability counter screen (AID 743225; active = well fitted curve in the direction sought with a large enough effect in the repeat runs; an effect the other way counts as inactive or inconclusive; note: nearly all actives have a fitted effect of over 50% in size). The essentials: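 VDR-bla HEK 293T cells, 4 h pre-incubation at 37C, then compound plus 1-alpha,25-dihydroxyvitamin D3 (3 nM final) for 16 h. After the beta-lactamase FRET read, CellTiter-Glo was added to the same wells; luminescence after 30 min at room temperature.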
For orientation: qHTS replaces the single test concentration by a dilution series.

Test [2] in a line: qHTS assay to identify small molecule agonists of the NFkB signaling pathway (AID 1159509; active = well fitted curve in the direction sought with a large enough effect in the signal ratio in the repeat runs, not every such curve was filed as active; the % refers to the signal ratio; note: series mostly up to about 61 µM). A digest of the protocol:
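NFkB-bla ME-180 cells carry a beta-lactamase reporter under an NF-kB response element. They were plated overnight, then exposed to compounds for 5 h at 37 C. Read-out is LiveBLAzer FRET after 1.5 hr at room temperature (405 nm excitation; 460/530 nm emission).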

Test [3] is described as follows: qHTS assay to identify small molecule agonists of the NFkB signaling pathway - cell viability counter screen (AID 1159515). Note: series mostly up to about 61 µM; nearly all actives have a fitted effect of over 55% in size. A digest of the protocol: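 NFkB-bla ME-180 cells, 2,000/well, plated overnight at 37 C; compound added for 5 hr at 37 C. Viability read in the same wells as the bla reporter, by CellTiter-Glo luminescence after 30 min at room temperature.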

Test [4] in a line: qHTS assay to identify small molecule agonists of the endoplasmic reticulum stress response signaling pathway (AID 1159516; active = well fitted activation curve with a large enough effect in the signal ratio in the repeat runs, not every such curve was filed as active; the % refers to the signal ratio). A digest of the protocol:
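CellSensor ESRE-bla HeLa cells, 1,500 per well, plated overnight, then exposed to compounds for 5 hr at 37 C. Beta-lactamase reporter read with LiveBLAzer B/G FRET substrate after 2 hr at room temperature, 405 nm excitation, 460 and 530 nm emission.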

Test [5] in a line: qHTS assay to identify small molecule agonists of the endoplasmic reticulum stress response signaling pathway - cell viability counter screen (AID 1159517).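 Note: HeLa cells carrying an ER stress response element beta-lactamase reporter; series mostly up to about 61 µM; nearly all actives have a fitted effect of over 50% in size.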 A digest of the protocol:
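HeLa cells carrying an ESRE-driven beta-lactamase reporter receive compound for 5 hr at 37 C. Cell viability is then gauged with CellTiter-Glo by luminescence, 30 min at room temperature.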

Test [6] can be described thus: qHTS assay to identify small molecule antagonists of the retinoid-related orphan receptor gamma (ROR-gamma) signaling pathway - cell viability counter screen (AID 1159520; active = well fitted curve in the direction sought with a large enough effect in the repeat runs; an effect the other way counts as inactive or inconclusive; note: nearly all actives have a fitted effect of over 50% in size; note: potency is the fitted concentration of half-maximal effect). A digest of the protocol: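 Cytotoxicity was read from cellular ATP (CellTiter-Glo luminescence) after 16 hr at 37 C with 1 uM doxycycline induction. The inducer was added 2 hr after compound transfer to Tet-on ROR gamma CHO cells.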

The target of test [7] is Nuclear receptor ROR-gamma (Homo sapiens) (UniProt P51449). Put plainly: qHTS assay to identify small molecule antagonists of the retinoid-related orphan receptor gamma (ROR-gamma) signaling pathway (AID 1159521; active = well fitted curve in the direction sought with a large enough effect in the repeat runs; an effect the other way counts as inactive or inconclusive; note: nearly all actives have a fitted effect of over 50% in size; note: potency is the fitted concentration of half-maximal effect). The essentials: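 Tet-on RORγ CHO cells carrying a ROR response element–luciferase reporter were pretreated with compounds for 2 h, then induced with 1 uM (final) doxycycline hyclate for 16 h at 37 C. Antagonism was read as decreased ONE-Glo luminescence.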

Test [8] is described as follows: qHTS assay to identify small molecule agonists of the AP-1 signaling pathway - cell viability counter screen (AID 1159525). Note: nearly all actives have a fitted effect of over 55% in size. The essentials: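 Luminescent ATP readout (Cell Titer Glo, 30 min RT), normalised to DMSO and tetra n-octyl ammonium bromide controls. Cells were ME-180 AP-1-bla in 0.5% dialyzed FBS Opti-MEM, with a 5 h, 37 °C compound exposure.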
Test [9] can be described thus: qHTS assay to identify small molecule agonists of the AP-1 signaling pathway (AID 1159526).
The target of test [10] is Retinoic acid receptor RXR-alpha (Homo sapiens) (UniProt P19793). The test can be described thus: qHTS assay to identify small molecule agonists of the RXR signaling pathway (AID 1159527). Note: nearly all actives have a fitted effect of over 35% in size. A digest of the protocol:
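GeneBLAzer RXR-alpha-UAS-bla HEK 293T cells in medium with 2% charcoal-stripped FBS, pre-incubated 5 hr at 37 C, then exposed to compounds 16 hr. Beta-lactamase reporter read by FRET substrate, 2 hr room temperature, 460/530 nm emission.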

Sequence of Retinoic acid receptor RXR-alpha (Homo sapiens) (P19793 whole entry, looked up): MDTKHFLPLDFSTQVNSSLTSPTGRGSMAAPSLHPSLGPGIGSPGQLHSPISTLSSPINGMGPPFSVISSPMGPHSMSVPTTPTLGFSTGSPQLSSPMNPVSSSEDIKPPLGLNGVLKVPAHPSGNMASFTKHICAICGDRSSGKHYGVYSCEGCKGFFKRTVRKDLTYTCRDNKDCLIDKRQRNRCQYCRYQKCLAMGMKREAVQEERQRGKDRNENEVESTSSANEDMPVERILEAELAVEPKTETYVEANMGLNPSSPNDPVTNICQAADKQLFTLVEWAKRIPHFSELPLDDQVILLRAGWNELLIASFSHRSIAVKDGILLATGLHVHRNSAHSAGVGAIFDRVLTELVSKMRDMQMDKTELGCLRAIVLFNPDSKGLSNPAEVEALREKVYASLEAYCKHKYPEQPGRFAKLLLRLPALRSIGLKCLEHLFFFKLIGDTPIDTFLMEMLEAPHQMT

Regarding `CN1C(C(=O)Nc2ccccn2)=C(O)c2ccccc2S1(=O)=O`, the Potency result in test [1], in test [3], in test [4], in test [5], in [6] and in test [7] was “inactive” each time. In addition, the Potency entry in test [8] and in test [10] was “inactive” each time. Moreover, the outcome in test [2] and in test [9] was inactive.
In the case of `COC(=O)Nc1nc2ccc(S(=O)c3ccccc3)cc2[nH]1` (centres undefined), the Potency result in test [1], in test [3], in [4], in [5], in test [6] and in test [7] was “inactive” in each case. In addition, the Potency result in [8] and in test [10] was “inactive” each time. For the same compound, the result in test [2] and in test [9] was inactive.
For the compound `COc1c(Cl)c(Cl)c(Cl)c(Cl)c1Cl`, the Potency result in [1], in test [3], in [4], in test [5], in [6] and in [7] was “inactive” in each case. Also, the Potency result in test [8] and in test [10] was “inactive” in each case. Also, the compound was called inactive in test [2] and in test [9].
Turning to `c1ccc(Nc2ccccc2)cc1`, the Potency result in test [1], in test [3], in test [4], in test [5], in test [8] and in [10] was “inactive” throughout. Besides, the result in [2] was inactive. Also, the Potency in test [6] was 54.4 µM (active) and inactive; in test [7], 13.7 µM (active) and inactive.
`COc1ccc(OC)c(C(O)CNC(=O)CN)c1` (centres undefined): the Potency result in test [1], in test [3], in test [4], in [5], in test [6] and in test [7] was “inactive” in each case. Further, the Potency entry in test [8] and in test [10] was “inactive” throughout. For the same compound, the compound was classed as inactive in [2] and in test [9].
As to `OC(CCl)CCl`, the Potency entry in test [1], in test [3], in test [4], in [5], in test [6] and in test [7] was “inactive” throughout. Moreover, the Potency result in test [8] and in [10] was “inactive” throughout. The compound was called inactive in [2] and in test [9].
Regarding `CC(C)(C)NC(=O)[C@H]1CC[C@H]2[C@@H]3CC[C@H]4NC(=O)C=C[C@]4(C)[C@H]3CC[C@]12C`, the Potency result in [1], in test [3], in [4], in test [5], in test [6] and in test [7] was “inactive” in each case. The Potency result in [8] was “inactive”. In addition, the compound was classed as inactive in test [2] and in test [9].
Take `CC(C)Oc1ccc2c(=O)c(-c3ccccc3)coc2c1`: the Potency result in test [1], in test [3], in test [4], in test [5], in test [6] and in test [7] was “inactive” in each case. The Potency result in test [8] and in [10] was “inactive” each time. In addition, the call in [2] and in test [9] was inactive.
Regarding `Clc1nc(Cl)c(Cl)c(Cl)c1Cl`, the Potency entry in [1], in test [3], in test [4], in test [5], in [6] and in [7] was “inactive” each time. Besides, the Potency entry in test [8] and in [10] was “inactive” throughout. For the same compound, the outcome in test [2] and in test [9] was inactive.
As for `CC(=O)C1(C)CC2=C(CCCC2(C)C)CC1C` (centres undefined), the Potency result in test [1], in test [3], in test [4], in test [5], in test [6] and in [7] was “inactive” each time. Moreover, the Potency entry in test [8] and in test [10] was “inactive” throughout. Besides, the result in test [2] and in test [9] was inactive.
Turning to `CC(=O)CC/C=C(\C)CCC=C(C)C`, the Potency entry in [1], in test [3], in test [4], in [5], in test [6] and in [7] was “inactive” in each case. Further, the Potency result in [8] and in test [10] was “inactive” in each case. Besides, the compound was classed as inactive in [2] and in [9].
With `Cc1[nH]c(=O)c(C#N)cc1-c1ccncc1`, the Potency entry in test [1], in [3], in test [4], in test [5], in test [6] and in [7] was “inactive” in each case. Also, the Potency entry in [8] and in test [10] was “inactive” each time. Besides, the compound was called inactive in test [2] and in [9].
As for `CC(C)=CCCC(C)CCO` (centres undefined), the Potency entry in test [1], in test [3], in [4], in test [5], in test [6] and in test [7] was “inactive” in each case. The Potency result in test [8] and in test [10] was “inactive” throughout. Also, the outcome in test [2] and in test [9] was inactive.
As for `CCOCCOCCO`, the Potency result in [1], in test [3], in [4], in [5], in test [6] and in [7] was “inactive” in each case. The Potency result in test [8] and in [10] was “inactive” in each case. In addition, the call in [2] and in [9] was inactive.
For the compound `NC=O`, the Potency result in test [1], in test [3], in test [4], in [5], in [6] and in [7] was “inactive” throughout. The Potency result in [8] and in test [10] was “inactive” in each case. The result in [2] and in test [9] was inactive.
On to `COC(C)COC(C)COC(C)CO` (centres undefined), for which the Potency result in [1], in test [3], in [4], in test [5], in [6] and in [7] was “inactive” each time. For the same compound, the Potency result in test [8] is “inactive”. The outcome in test [2] and in [9] was inactive.
On to `CC(C)OC(=O)C(C)(C)Oc1ccc(C(=O)c2ccc(Cl)cc2)cc1`, for which the Potency entry in test [1], in test [3], in test [4], in test [5] and in test [6] was “inactive” in each case. Moreover, the compound was classed as inactive in test [2] and in test [9]. Besides, the Potency in test [7] was 68.6 µM (active).
Regarding `OC[C@H]1O[C@@H]2O[C@H]3[C@H](O)[C@@H](O)[C@@H](O[C@H]4[C@H](O)[C@@H](O)[C@@H](O[C@H]5[C@H](O)[C@@H](O)[C@@H](O[C@H]6[C@H](O)[C@@H](O)[C@@H](O[C@H]7[C@H](O)[C@@H](O)[C@@H](O[C@H]8[C@H](O)[C@@H](O)[C@@H](O[C@H]1[C@H](O)[C@H]2O)O[C@@H]8CO)O[C@@H]7CO)O[C@@H]6CO)O[C@@H]5CO)O[C@@H]4CO)O[C@@H]3CO`, the Potency entry in test [1], in test [3], in test [4], in test [5], in test [6] and in test [7] was “inactive” throughout. Besides, the Potency entry in [10] is “inactive”. Moreover, the call in test [2] and in test [9] was inactive.
As for `O=[N+]([O-])c1ccc2c(c1)Cc1ccccc1-2`, the Potency entry in test [1], in test [3], in [4], in [6], in [7] and in [8] was “inactive” each time. The Potency result in [10] was “inactive”. In addition, the result in test [2] and in test [9] was inactive.
Consider `c1ccc2c(c1)Oc1ccccc1S2`, for which the Potency result in [1], in test [3], in test [4], in test [5], in [6] and in [7] was “inactive” in each case. Moreover, the Potency result in test [8] and in test [10] was “inactive” throughout. The compound was classed as inactive in test [2].
Take `c1ccncc1`: the Potency result in test [1], in test [3], in test [4], in test [5], in test [6] and in test [7] was “inactive” each time. Moreover, the Potency entry in test [10] is “inactive”. Moreover, the compound was called inactive in [2] and in test [9].
On to `CC(C(=O)O)c1cccc(C(=O)c2ccccc2)c1` (centres undefined), for which the Potency entry in test [1], in test [3], in [4], in [5], in test [6] and in [7] was “inactive” throughout. The Potency entry in test [10] was “inactive”. Also, the outcome in [2] and in test [9] was inactive.
Take `CC(=O)c1ccccn1`: the Potency entry in [1], in [3], in test [4], in test [5], in [6] and in test [7] was “inactive” throughout. The Potency result in test [10] is “inactive”. Further, the compound was classed as inactive in test [2] and in [9].
